miR-122 sensor – miR-122 Renilla sensor signal increase in Huh7, primary screen, miR-122 inhibitor project, cell-based, single point, plate reader; Huh7 miR-122 Renilla luciferase sensor, 48 h; neutral wells = 0, positive control = 100; AID 602342, 2012; actives 0.3% (n = 340,000); activation (reporter increase), % at 12.5 µM;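 active means mean replicate activation score at least 90 and every replicate individually at or above 90; inconclusive means only one of the two criteria met; inactive means neither criterion met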;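 further: higher luciferase means less miR-122 activity so hits act as miR-122 inhibitors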
EWS-Fli block – EWS/Fli-driven NR0B1 reporter inhibitors, primary screen, A673 cells, NR0B1 luciferase, luminescence, MLPCN library. viability-normalised. inhibition, % at 12.6 µM. actives 0.67% (n = 350,000). AID 651661, 2012;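 active means mean inhibition of at least 50% after viability correction, with every replicate also passing that limit; inconclusive means mean reaches 50% but only one of two replicates passes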;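 further: firefly luciferase signal divided by Alamar Blue viability fluorescence both relative to DMSO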
Statin myotox sup – suppressors of statin myotoxicity in C2C12 myotubes, primary screen, cell-based, single point, plate reader; actives 0.78% (n = 330,000); C2C12 myotubes + simvastatin, ATP luminescence, 48 h; scaled: DMSO 0, geranylgeraniol control 100; rescue of ATP level, % at 7.49 µM;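 active means mean ATP rescue above about 67%, or every replicate alone reaching that limit, limit read from the data, passing the limit was not always enough; inconclusive means no clear call, values can overlap the other calls; inactive means mean under the limit and some replicate under it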;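 further: myotubes were challenged with 10 µM simvastatin during compound exposure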
INS-1E GSIS act – GLuc luminescence reporter in INS-1E cells, primary screen for activators of glucose-dependent secretion of insulin; actives 0.61% (n = 370,000); activation, % at 16.6 µM; INS-1E GLuc reporter insulin secretion, 2-3 h;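 active means lowest replicate activation of at least 40%, so every replicate reaches that level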;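 further: 0% = median of neutral control wells and 100% = median of IBMX positive control wells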
PAX8 inh HTS – inhibitors of PAX8-driven TPO luciferase reporter, primary screen, RMG-I cells, single concentration | inhibition, % at 12.6 µM | actives 1.2% (n = 360,000) | SteadyGlo, 24 h;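 active means mean replicate inhibition at least 60% with every replicate also reaching 60%; inconclusive means only one of the two criteria is met; inactive means mean below 60% and not all replicates reaching 60%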;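 further: luciferase light reporting Pax8 driven TPO promoter activity; plate controls were median of neutral control wells for no effect and mitoxantrone controls for full effect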
HIV Env fusion – inhibitors of HIV-1 Env-driven cell-cell fusion, primary screen, HeLa-JRFL effector, CEM21 target cells, luciferase. inhibition, % at 12.3 µM. actives 1.1% (n = 360,000). AID 651610, 2012;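 active means mean replicate inhibition score of at least 50 and every replicate individually at or above 50; inconclusive means only one of the two criteria met; inactive means mean below 50 and not all replicates reaching 50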;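 further: 0% = plate neutral controls and 100% = maraviroc near 300 nM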
miR-27b select – miR-27b levels after miR-122 inhibitor treatment, dose response, selectivity assay for miR-122 inhibitor project, cell-based, Huh7, RT-qPCR, dry powder; shares compounds with miR-122 sensor; Huh7 miR-27b levels, qRT-PCR, 48 h; relative miR-27b level (unnormalised ratio), ratio at 35 µM; 35 tested, under 10 active;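 active means compounds lowering miR-27b whose fitted half-maximal dose is at most twice their top tested dose; inconclusive means flat curve with moderate drop, or poor fit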
Active calls of the source: *; ? = inconclusive; / = no result given; [ ] = dose if it differs, or a comment. A selection: hits, their analogues and other compounds. The true share with any hit is near 3.1%.

SMILES	miR-122 sensor	EWS-Fli block	Statin myotox sup	INS-1E GSIS act	PAX8 inh HTS	HIV Env fusion	others
CN(C)C1=NC[C@H](Cc2ccccc2)N1CCC1CCCC1	0	2	-55	-1	5	-3
O=S(=O)(c1ccccc1F)N1CC[C@H]2[C@H](CO)Nc3ccc(-c4cccc(F)c4)cc3[C@H]21	28[16.7 µM]	0	-5	18	15	/
COC(=O)c1cc(S(=O)(=O)NCC2CCN(Cc3cc(C)ccc3C)CC2)c[nH]1	-5	5	35	55*	-15	0
CNc1nc(Cl)nc2ncn(C)c12	-7	-2	2	-5	-5	1
C[C@H](CO)N1C[C@H](C)[C@@H](CN(C)C(=O)Cc2ccccc2)Oc2cc(C#CC3CCCC3)ccc2S1(=O)=O	23[16.7 µM]	21	-11	-1	60	-14[16.7 µM]
CNC(=S)N/N=C/C1=CCC2CC1C2(C)C (stereo not drawn)	/	3	/	-9	33	/
COc1cccc(N2CCN(C(=O)c3oc4ccccc4c3NC(=O)CCc3cc(OC)no3)CC2)c1	?	/	-2	-54	4	-5	miR-27b select=0.64
O=C(CC1SC(=Nc2ccc(OC(F)F)cc2)N(CCN2CCOCC2)C1=O)Nc1ccccc1 (stereo not drawn)	-6	8	-11	-34	64*	11
C[C@@H]1CCCCO[C@H](CN(C)C)[C@@H](C)CN([C@@H](C)CO)C(=O)c2cc(NS(=O)(=O)c3ccc(F)cc3)ccc2O1	11[16.7 µM]	-2	-21	14	-7	-24[16.7 µM]
O=C(CSc1nc2ccccc2c(=O)n1Cc1ccccc1)NCc1ccco1	2	/	-47	81*	/	7
Cc1cc(C)c(S(=O)(=O)NC2CC3CCC2C3)c(C)c1 (stereo not drawn)	125*	1	2	6	11	-8	miR-27b select=0.47
CC(C)[C@@H]1C(=O)N[C@H](c2ccc3c(c2)OCO3)CC=CC[C@@H](C)Oc2ccccc2C(=O)N1C (mixture of isomers)	/	/	/	-10	/	/
CC(C)(C)c1ccc(NC(=S)NCc2cccs2)cc1	56	/	-9	/	/	/
CC(C)CC#Cc1ccc2c(c1)O[C@H](CN(C)S(=O)(=O)c1ccc(F)cc1)[C@@H](C)CN([C@@H](C)CO)S2(=O)=O	67[16.7 µM]	19	-7	-18	101*	33[16.7 µM]
Cc1ccc(NS(=O)(=O)c2cc(C(=O)NCc3ccccn3)ccc2Cl)cc1C	101*	/	9	-18	/	/	miR-27b select=0.97
CCCCNS(=O)(=O)c1ccc2nc(-c3cccnc3)cc(C(=O)NC(C)CC)c2c1 (stereo not drawn)	?	-1	-3	8	5	-4	miR-27b select=0.57
CC1CCCCN1C(=O)c1cc2nc(-c3ccccc3)cc(-c3ccccc3)n2n1 (stereo not drawn)	121*	/	-2	/	/	15	miR-27b select=0.9
CC1(C)OC(=O)C2=C(C[C@@H](CCc3ccccc3)O[C@@H]2c2ccc(F)cc2)O1	/	0	/	-35	12	2
CCC1CCCCN1C(=O)COC(=O)CSc1ccc(C(N)=O)cc1[N+](=O)[O-] (stereo not drawn)	1	2	-4	29	-12	-8
O=C(NCCN1C(=O)S/C(=C\c2ccc(Cl)c(Cl)c2)C1=O)c1cnccn1	/	/	/	1	-15	10
COc1ccc(S(=O)(=O)N[C@H]2C=C[C@H](CC(=O)N3CCc4ccccc4C3)O[C@H]2CO)cc1	-17[16.7 µM]	4	3	/	29	4[16.7 µM]
Cc1nn(-c2ccccc2)c(N2CCCC2)c1/C=N/O	1	-3	-53	91*	/	/
CCOc1cc(C)c(S(=O)(=O)NC2CCCCC2)cc1C	198*	/	/	/	/	/	miR-27b select=0.91
CO[C@H]1CN(C)C(=O)c2ccc(NC(=O)c3cnccn3)cc2OC[C@@H](C)N(CC2CC2)C[C@H]1C	/	/	/	11	-6	/
Cc1ccc(S(=O)(=O)Nc2cccc3c2O[C@@H](CN(C)Cc2ccc(Cl)c(Cl)c2)[C@@H](C)CN([C@H](C)CO)C3=O)cc1	37[16.7 µM]	13	-37	-12	32	87*[16.7 µM]
SMILES	miR-122 sensor	EWS-Fli block	Statin myotox sup	INS-1E GSIS act	PAX8 inh HTS	HIV Env fusion	others
NC(=O)[C@H]1CC2(CC(c3cccc(NC(=O)COc4ccc(Cl)cc4)c3)=NO2)CN1C(=O)C(c1ccccc1)c1ccccc1 (stereo partly drawn)	-5	10	47	-4	89*	-93
COC(=O)CCC(=O)Nc1ccc(NC(=O)CCC(=O)OC)cc1	-2	/	/	1	/	/
CC(=O)Nc1c(C(=O)C2CC2)oc2ccccc12	-11	4	1	50*	/	/
CCC(CC)NC(=O)c1ccccc1Oc1ccccc1	2	/	/	53*	/	/
C[C@H](CO)N1C[C@H](C)[C@H](CN(C)S(=O)(=O)c2ccc(Cl)cc2)Oc2ccc(NC(=O)CCC(F)(F)F)cc2CC1=O	48[16.7 µM]	59*	-119	-12	34	-58[16.7 µM]
O=S(=O)(Nc1cccc2[nH]ncc12)c1ccc(F)c2ncccc12	/	/	/	/	/	/	miR-27b select=0.89
C[C@@H]1CN([C@@H](C)CO)C(=O)c2cccc(NC(=O)NC3CCCCC3)c2O[C@@H]1CN(C)S(=O)(=O)c1ccc(Cl)cc1	-12[16.7 µM]	5	1	-15	4	/
O=C(Cc1ccncc1)NCC[C@H]1CC[C@@H](NC(=O)C2CCC2)[C@@H](CO)O1	/	5	11	7	3	-7[16.7 µM]
CC(C)(C)N1C(=O)[C@H]2[C@@H](c3ccc(Br)cc3)N3C(=O)N(c4cccc(Br)c4)C(=O)[C@@]3(Cc3ccccc3)[C@H]2C1=O	-8	/	6	/	/	/
C[C@H]1CN([C@@H](C)CO)C(=O)Cc2cc(NC(=O)Cn3cnnn3)ccc2O[C@@H]1CN(C)Cc1ccc(C(=O)O)cc1	-10[16.7 µM]	3	11	18	/	-11[16.7 µM]
Cc1cccc(-n2ncc3c2CCCC3NC(=O)c2ccncc2)c1C (stereo not drawn)	1	28	-22	/	45	61*
COc1ccc(S(=O)(=O)N2CCCN(S(=O)(=O)c3ccc(OC)c(C)c3)CC2)cc1C	-9	9	45	-7	/	/
C[C@@H]1CN([C@@H](C)CO)S(=O)(=O)c2ccc(-c3cccc(F)c3)cc2O[C@@H]1CN(C)C(=O)C1CC1	/	-9	9	-7	1	22[16.7 µM]
O=C(c1ccccc1F)N1CCCC(N2CCN(Cc3ccc4c(c3)OCO4)CC2)C1 (stereo not drawn)	-1	0	-3	47*	9	-5
C[C@@H]1CCCCO[C@@H](CN(C)C(=O)C2CCCCC2)[C@H](C)CN([C@@H](C)CO)C(=O)c2cc(NS(=O)(=O)c3ccc(F)cc3)ccc2O1	-11[16.7 µM]	2	/	-17	-15	-92[16.7 µM]

Screening data: PubChem BioAssay, Broad Institute
